The results in this text go back to PubChem BioAssay (NCI).

Molecules are shown by their SMILES. Several values for one entry are separate records, joined by “and”; a condition that tells them apart may be missing. Equal entries are not always repeated. This is part of a sample that, as a whole, favours compounds with a hit. Of some 83,000 tested, about 20% had one in any assay.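 Each cell line was grown in a 96-well plate and treated with one concentration of compound for 48 hours. Values below 10 were considered active.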 A number with no mark means an inactive call. Activity calls are given as the source filed them.

The subject of this experiment is HL-60(TB) leukemia. Briefly: NCI-60 one-dose screen, 48 h (100 = growth as untreated, 0 = no growth, -100 = all killed). The following applies: 10 µM unless noted.
Consider `O=C(Nc1nc2ccc(F)cc2s1)c1cccnc1Nc1ccc(Cl)cc1`, for which the growth is 33.3%.

`CC(C)(O)Cn1cc(-c2ccc3nc(OC4CC4)ccc3c2)c2c(N)ncnc21`: the growth is 97.3% and 76.7%.

Consider `C=CCc1nc2ccccc2s1`, for which the growth is 105%.

With `O=c1[nH]c(=S)[nH]n1C(=S)n1[nH]c(=S)[nH]c1=O`, the growth was 99.1%.

With `Cc1cc(C(C)(C)c2cc(C)c(O)c(CN(C)C)c2)cc(CN(C)C)c1O`, the growth is 81.1%.

As for `COc1ccc(OC)c(/C=C2\COc3ccc(O)cc3C2=O)c1`, the growth was 82.2%.

Regarding `C1CCC([PH+](C2CCCCC2)C2CCCCC2[PH+](C2CCCCC2)C2CCCCC2)CC1.[Au].[CH-]1CCCCC1C1CCCC[N-]1` (stereo not given), the growth was -29.9% (active).

Consider `c1ccc(C(NC2CC3CCC2C3)c2ccccc2)cc1` (stereo not given), for which the growth was 100%.

Consider `C=C1C(=O)O[C@H]2[C@H]1CC/C(Cn1cc(CNCCc3c[nH]c4ccccc34)nn1)=C\CC[C@@]1(C)O[C@@H]21`, for which the growth was 26.1%.

`CCN1CCN(Cc2ccc(NC(=O)Nc3ccc(-n4ccc5c(NC(=O)c6ccccc6)nccc54)cc3)cc2C(F)(F)F)CC1`: the growth was 35.8%.

In the case of `Clc1ccc2c(NCCCNCc3ccc4c(c3)OCO4)ccnc2c1`, the growth is 76.3%.

Take `Cc1ccc(/C=C2\SC(=S)N(c3ccc(F)cc3)C2=O)o1`: the growth is 82.8%.

For the molecule `Oc1cccnc1CN1CCOCC1`, the growth was 94% and 88.5%.

Turning to `CCCNC(=S)N/N=C(\C)c1ccccn1`, the growth was -8.41% (active).

For `COc1cccc2c(=O)c3c(sc12)c(N1CCNCC1)nc1ccccc13`, the growth was -52.2% (active).

Turning to `Cc1ccsc1-c1ccc2c(c1)COC2(CCCN(C)C)c1ccc(F)cc1` (stereo not given), the growth was 23%.

Consider `COc1ccc(/C=C/c2nnc(/C=C/c3ccc(OC)c(OC)c3)o2)cc1OC`, for which the growth is 12.1%.

On to `CCOc1ccc2nc3cc(N)ccc3c(N)c2c1`, for which the growth was 117% and 86.7%.

For `O=C1/C(=C/c2ccc3cccc(Cl)c3n2)SC(=S)N1CCc1ccc(O)cc1`, the growth is 32.4%.

For the molecule `COC(=O)[C@]12CC[C@@H](C)[C@H](C)[C@@H]1C1=CC[C@@H]3[C@@]4(C)C(c5cnco5)=C[C@@](C)(CO)C4=CC[C@@]3(C)[C@]1(C)CC2`, the growth is 21.9%.

On to `O=C(N/N=C\c1cc(Cl)ccc1O)c1ccncc1`, for which the growth was 0% (active).

As for `N#CC1=C(N)Oc2c(sc3c(Br)cccc23)C1c1ccc(F)cc1` (stereo not given), the growth was -25.6% (active).

With `O=C(Nc1nc2c(s1)CCc1c-2c(Br)n(Cc2ccccc2)c1Br)c1ccccc1`, the growth is 84.3%.

Take `CCOC(=O)C#Cc1c(C(=O)OCC)nnn1[C@@H]1O[C@H](CO)[C@H]2OC3(CCCCC3)O[C@H]21`: the growth was 52.8%.

Regarding `Cc1ccc(C)c2c1C(=O)OC2=O`, the growth is 29.7%.

Turning to `C=C1C(=O)O[C@H]2[C@H]1CC/C(COC(=O)NCc1c[nH]c3ccc(OC)cc13)=C\CC[C@@]1(C)O[C@@H]21`, the growth is -35.8% (active).

Consider `O=C1/C(=C2/C=Nc3ccccc32)N(O)c2ccccc21`, for which the growth is 8.87% (active).

Turning to `COc1ccc2cc(/C=C3\N=C(c4cc(OC)c(OC)c(OC)c4)OC3=O)c(OC)nc2c1`, the growth is 95.3%.

For `COC(=O)CC[C@H](C)[C@H]1CC[C@H]2[C@@H]3CC[C@@H]4CC5(CC[C@]4(C)[C@H]3CC(=O)[C@]12C)Nc1ccccc1NC5=NC(C)(C)C` (stereo not given in full), the growth was 43.6%.

Consider `O=C1c2c(c3c4ccccc4[nH]c3c3ccc4ccccc4c23)C(=O)N1CCN1CCCCC1`, for which the growth was 9.19% (active).

Take `O=C(Nc1ncc(Cc2ccc(Cl)c(C(F)(F)F)c2)s1)c1ccc2nnsc2c1`: the growth is 42.5%.

With `Cc1ccc(/C=C2\CN(C(=O)OC(C)(C)C)C/C(=C\c3ccc(C)cc3)C2=O)cc1`, the growth is 41.9%.

For `Cc1ccc(C2C=C(c3ccc(Cl)cc3)N=C3SC=CN32)c(Br)c1` (stereo not given), the growth was 104%.

For the molecule `Cn1cnc([N+](=O)[O-])c1Sc1ncnc2nc[nH]c12`, the growth was 73.5% and 91.7%.

Consider `Clc1cccc(-c2cc(-c3ccc4c(c3)OCCO4)[nH]n2)c1`, for which the growth was 15.2% [25 µM].

As to `Nc1n[nH]c(-c2cc(Cl)ccc2O)c1-c1ccccc1`, the growth was 69.8%.

As to `C=CCCCCOc1cccc(/C=C2\N=C3SCCCN3C2=O)c1`, the growth was 94.9%.

Take `Cc1ccccc1/C=C1\CN(C(=O)OC(C)(C)C)C/C(=C\c2ccccc2C)C1=O`: the growth is 40.6%.

As for `COc1ccc(-c2cc(/C=C3\C(=O)Nc4cc(Cl)ccc43)[nH]n2)cc1OC`, the growth is 53%.

`COc1ccc2c(=O)cc(C(Cl)(Cl)Cl)oc2c1`: the growth was -32.6% (active).
